# Measurements as given in the supplement of paper PMC10105736.
# A number with no mark means an inactive call.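 The calls were made as follows: active = MAPPIT score above the 99th percentile of random reference set scores in the same batch; inactive = at or below it.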
# B1: Hsc70-5 (protein)
# chain: MLRVPKFLPRLARQAGVVPSHMSGASSMFRNLPGASNGISSQLRYKSGEVKGAVIGIDLGTTNSCLAVMEGKQAKVIENAEGARTTPSHVAFTKDGERLVGMPAKRQAVTNSANTFYATKRLIGRRFDDPEVKKDITNLSYKVVKASNGDAWVSSTDGKVYSPSQIGAFILMKMKETAEAYLNTPVKNAVVTVPAYFNDSQRQATKDAGQIAGLNVLRVINEPTAAALAYGMDKTEDKIIAVYDLGGGTFDISILEIQKGVFEVKSTNGDTLLGGEDFDNHIVNFLVAEFKKDSGIDIRKDNIAMQRLKEAAEKAKCELSSSQQTDINLPYLTMDAAGPQHMNLKLTRSKLESLVGDLIKRTIQPCQKALSDAEVSKSEIGEVLLVGGMTRMPKVQSTVQELFGRQPSRSVNPDEAVAVGAAVQGGVLAGDVTDVLLLDVTPLSLGIETLGGVFTRLISRNTTIPTKKSQVFSTASDGQTQVEIKVHQGEREMANDNKLLGSFTLVGIPPAPRGVPQIEVVFDIDANGIVHVSAKDKGTGKEQQIVIQSSGGLSKDEIENMIKKAEEYATADKQKRELIEIVNQGESIVHDTETKMEEFKSQLPAEECEKLKKEIADLRTLLANKETADLEEVRKATSSLQQSSLKLFELAYKKMSAERESNAGAGSSDSSSSSDTSGEAKKEEKN
# B2: CycB (protein)
# chain: MVGTTLKMRGDENASENFKQVQLKKLTVPSMEATTKRAALGDLQNRGISRPIAAKDAAQKDSKDLKLTDALRNAKARVDSHWKKQPLGSTNGNGNGAVPPKVNEGGVSAFLRSNSVRNRVPTKTTVEPTKVTVKSSSSENVNEPTLKREDSNLSKKSLTKLRAALAKPVMGVSGIRREPVAVSRKEAETKKELPETKKDSLEVKKDATRMPLIRGNSAVTTTTSTMPTTMSLSSKRLAGIEDIDANDKENLVLVSEYVNDIYDYLYQVELEQPIHKDHLAGQKEVSHKMRAVLIDWINEVHLQFHLAAETFQLAVAIIDRYLQVVKDTKRTYLQLVGVTALFIATKYEELFPPAIGDFVFITDDTYTARQIRQMELQIFKAIDCNLSRPLPIHFLRRYSKAAGAEDEHHTMSKYFIELASVDYEMATYRPSEIAAASLFLSLHLLNGNHRAGTGFNDRHWTPTLTFYSRYSAAHLRPITRLIAKLARDAPQAKLKAIYNKYQGSKFQKIALRTELTGALMDSIVGQSQRK
# B3: PolZ2 (protein)
# chain: MQAEIKADIIVEAMEVLVNHILYVRGIYPSHIFKMKRMYNSPIYVSIFPPLNNYLAGVLKSAQELLRRRELQCLELIVYQKENEKLESYKMQLETQRSGLPAEDHLMEFEQNMRSVIYKISQRLNQAPKLPAGSCQFKVHLHTTQEAFIRFSHDSQYQEFPWLQTQKTESQATGRTVYLLPLARVDDLGLKMDVLIVN
# B4: RpS3A (protein)
# chain: MAVGKNKGLSKGGKKGGKKKVVDPFSRKDWYDVKAPNMFQTRQIGKTLVNRTQGQRIASDYLKGRVFEVSLADLQKDIDPERSFRKFRLIAEDVQDRNVLCNFHGMDLTTDKYRSMVKKWQTLIEAIVEAKTVDGYLLRVFCIGFTAKDQQSQRKTCYAQQSQVRKIRARMTDIITNEVSGADLKQLVNKLALDSIAKDIEKSCQRIYPLHDVYIRKVKVLKKPRFDVSKLLELHGDGGGKSVEAVVSSEGAVIDRPEGYEPPVQEAV
# B5: zetaTry (protein)
# chain: MSSSWIVGLLAFLVSLVALTQGLPLLEDLDEKSVPDGRIVGGYATDIAQVPYQISLRYKGITTPENPFRHRCGGSIFNETTIVTAAHCVIGTVASQYKVVAGTNFQTGSDGVITNVKEIVMHEGYYSGAAYNNDIAILFVDPPLPLNNFTIKAIKLALEQPIEGTVSKVSGWGTTSPGGYSSNQLLAVDVPIVSNELCDQDYEDFGDETYRITSAMLCAGKRGVGGADACQGDSGGPLAVRDELYGVVSWGNSCALPNYPGVYANVAYLRPWIDAVLAGL
# B6: Or43b (protein)
# chain: MFGHFKLVYPAPISEPIQSRDSNAYMMETLRNSGLNLKNDFGIGRKIWRVFSFTYNMVILPVSFPINYVIHLAEFPPELLLQSLQLCLNTWCFALKFFTLIVYTHRLELANKHFDELDKYCVKPAEKRKVRDMVATITRLYLTFVVVYVLYATSTLLDGLLHHRVPYNTYYPFINWRVDRTQMYIQSFLEYFTVGYAIYVATATDSYPVIYVAALRTHILLLKDRIIYLGDPSNEGSSDPSYMFKSLVDCIKAHRTMLNFCDAIQPIISGTIFAQFIICGSILGIIMINMVLFADQSTRFGIVIYVMAVLLQTFPLCFYCNAIVDDCKELAHALFHSAWWVQDKRYQRTVIQFLQKLQQPMTFTAMNIFNINLATNINVAKFAFTVYAIASGMNLDQKLSIKE
# B7: CG33169 (protein)
# chain: MRQLKGKVKETRKQKKERKLDNLETQAKIRTVVLPALGVLAVFLVLFVYLKTRPAVLA
# How the values were obtained:
# Experiment in all cases: MAPPIT interaction score (arbitrary units); higher = stronger binary interaction signal, active = hit call of the paper
# CG31121 = conditions: MAPPIT configuration: N-N; pair source set: Curagen_high_conf
# CG31550 = conditions: MAPPIT configuration: N-N; pair source set: Lit-BS-16
# GstE2 = conditions: MAPPIT configuration: N-N; pair source set: Finley_Y2H
# PAN3 = conditions: MAPPIT configuration: N-N; pair source set: Lit-BS-16
# Rbp6 = conditions: MAPPIT configuration: N-N; pair source set: Finley_Y2H
# CG3085 = conditions: MAPPIT configuration: N-C; pair source set: screen_3
# CG8281 = conditions: MAPPIT configuration: N-N; pair source set: screen_1
# Gale = conditions: MAPPIT configuration: N-N; pair source set: DPIM
# PHDP = conditions: MAPPIT configuration: N-N; pair source set: Finley_Y2H
# Vsx2 = conditions: MAPPIT configuration: N-N; pair source set: Finley_Y2H
# eco = conditions: MAPPIT configuration: N-N; pair source set: screen_1
# CG32182 = conditions: MAPPIT configuration: N-N; pair source set: RRS
# CG31600 = conditions: MAPPIT configuration: N-C; pair source set: screen_4
# CG30472 = conditions: pair source set: RRS
# CG31523 = conditions: MAPPIT configuration: N-C; pair source set: screen_3
# EMC5 = conditions: MAPPIT configuration: N-C; pair source set: screen_3
# RNASEK = conditions: MAPPIT configuration: N-C; pair source set: screen_3
# 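Also: HEK293T cells with Epo stimulation, STAT-responsive firefly luciferase reporter, fold induction versus unstimulated cells divided by the larger fold induction of two negative controls lacking either bait or prey.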
binder,measurement,setting,value
B1,MAPPIT interaction score,CG31121,0.0518
B2,MAPPIT interaction score,CG31550,0.517
same,MAPPIT interaction score,GstE2,0.748
same,MAPPIT interaction score,PAN3,0.557
same,MAPPIT interaction score,Rbp6,0.383
B3,MAPPIT interaction score,CG3085,1.42
same,MAPPIT interaction score,CG8281,1.67
same,MAPPIT interaction score,Gale,0.112
same,MAPPIT interaction score,PHDP,-0.0614
same,MAPPIT interaction score,Vsx2,0.017
same,MAPPIT interaction score,eco,0.29
B4,MAPPIT interaction score,CG32182,0.147
B5,MAPPIT interaction score,CG31600,0.866
B6,MAPPIT interaction score,CG30472; MAPPIT configuration: N-C,0.0282
same,MAPPIT interaction score,CG30472; MAPPIT configuration: N-N,0.0958
B7,MAPPIT interaction score,CG31523,0.414
same,MAPPIT interaction score,EMC5,-0.647
same,MAPPIT interaction score,RNASEK,0.381
